In PubChem BioAssay (NCATS):
Values without a mark were called inactive. Results filed as inconclusive are left out. Entries that show only a call come without a potency. The source made the active and inactive calls. The call rests on the fitted dose curve; in most records, active means well fitted curve in the direction sought with a large enough effect; inconclusive means small, poorly fitted or top-dose-only effect, or another doubt; inactive means no such curve, though single readings can be large; an effect the other way counts as inactive or inconclusive.

How the values were obtained:
[1] = Viability counterscreen for antagonist of constitutive androstane receptor (CAR) against the NCATS DSHEA and TCM libraries (AID 1794837);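 further: compound exposure lasted 24 h before viability reading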
Summary of the method: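 Cells: HepG2 line carrying CYP2B6 reporter and hCAR, seeded and attached 5 h. Then pin-transferred test substances plus agonist CITCO at 48 uM final; 24 h incubation; fluorogenic viability reagent, 1 h.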

[2] = Viability counterscreen for agonist of constitutive androstane receptor (CAR) against the NCATS DSHEA and TCM libraries (AID 1794838);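 further: HepG2 cells with CYP2B6 reporter and hCAR plus 0.75 µM PK11195 antagonist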
Summary of the method: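 Cell health was measured as CellTiter-Fluor signal in HepG2-CYP2B6-hCAR cells treated for 24 h with substances alongside the hCAR antagonist PK11195 (0.75 uM final).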

[3] = target: Nuclear receptor subfamily 1 group I member 3 (Homo sapiens) (UniProt Q14994); test: Primary qHTS for agonist of constitutive androstane receptor (CAR) against the NCATS DSHEA and TCM libraries (AID 1794839);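 further: HepG2 cells expressing human CAR with a CYP2B6 reporter plus PK11195 antagonist; luciferase reporter luminescence read with ONE-Glo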
Sequence of Nuclear receptor subfamily 1 group I member 3 (Homo sapiens) (Q14994 whole entry, looked up): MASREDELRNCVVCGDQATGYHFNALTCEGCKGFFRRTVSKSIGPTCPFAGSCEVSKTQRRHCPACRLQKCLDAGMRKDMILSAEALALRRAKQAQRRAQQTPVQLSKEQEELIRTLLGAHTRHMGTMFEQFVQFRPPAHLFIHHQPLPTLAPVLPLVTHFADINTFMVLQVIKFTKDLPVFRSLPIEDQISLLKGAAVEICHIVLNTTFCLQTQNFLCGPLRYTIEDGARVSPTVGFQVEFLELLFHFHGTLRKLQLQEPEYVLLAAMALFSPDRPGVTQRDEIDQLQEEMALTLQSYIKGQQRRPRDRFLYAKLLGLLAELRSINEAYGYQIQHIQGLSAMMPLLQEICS
Summary of the method: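 qHTS, agonist mode: HepG2-CYP2B6-hCAR, 2,500 cells/well, 5 h attach; cpds + PK11195 0.75 µM final; 24 h, 37 °C, 5% CO2. Readouts: CellTiter-Fluor (405/540 nm), then ONE-Glo luminescence.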

[4] = HepG2 viability counterscreen (readout 2: ATP content) against the NCATS DSHEA and TCM libraries (AID 1794840)
Summary of the method: (§1)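 Same wells read twice: first fluorescence from cleaved GF-AFC substrate (25 uM final, 30 min, 37C) for live-cell protease, then CellTiter-Glo luminescence after 30 min at room temperature for ATP. HepG2 cells were exposed ~24 h to substances.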

[5] = HepG2 viability counterscreen (readout 1: protease activity) against the NCATS DSHEA and TCM libraries (AID 1794841);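 further: cells exposed to compounds for about 24 h before the protease read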
Summary of the method: as §1

[6] = target: Glutathione peroxidase 1 (Homo sapiens) (UniProt P07203); test: Primary qHTS Assay for Inhibitors of Recombinant Selenoprotein Glutathione Peroxidase 1 (GPX1) (AID 1845191); further: nearly all actives have a fitted effect of over 65% in size
Sequence of Glutathione peroxidase 1 (Homo sapiens) (P07203 whole entry, looked up): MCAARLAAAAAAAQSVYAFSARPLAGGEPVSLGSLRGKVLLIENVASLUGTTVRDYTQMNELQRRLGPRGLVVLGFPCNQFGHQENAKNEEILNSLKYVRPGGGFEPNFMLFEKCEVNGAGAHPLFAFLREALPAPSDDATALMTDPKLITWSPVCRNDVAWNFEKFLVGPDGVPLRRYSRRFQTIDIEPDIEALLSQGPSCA
Summary of the method: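 GR-coupled readout: NADPH consumption tracked by fluorescence, ex 340/em 450 nm, at t=0 and after 15 min at RT. Final mix 10 nM GPX1, 1 mM GSH, 0.5 mM CHP, 0.5 mM NADPH, 100 nM GR, 0.01% BSA, following 30 min enzyme–compound preincubation.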

[7] = target: Phospholipid hydroperoxide glutathione peroxidase GPX4 (Homo sapiens) (UniProt P36969); test: Primary qHTS Assay for Inhibitors of Recombinant Selenoprotein Glutathione Peroxidase 4 (GPX4) (AID 1845192); further: nearly all actives have a fitted effect of over 65% in size; on activity change, negative = inhibition: series mostly up to about 50 µM
Sequence of Phospholipid hydroperoxide glutathione peroxidase GPX4 (Homo sapiens) (P36969 whole entry, looked up): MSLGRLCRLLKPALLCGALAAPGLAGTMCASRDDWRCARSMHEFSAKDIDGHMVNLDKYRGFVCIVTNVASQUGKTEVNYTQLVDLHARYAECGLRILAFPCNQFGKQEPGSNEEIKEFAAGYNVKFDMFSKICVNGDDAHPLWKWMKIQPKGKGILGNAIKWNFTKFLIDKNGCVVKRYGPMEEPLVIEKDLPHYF
Summary of the method: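 Steps: GPX4 plus compound, 30 min RT; add GR/GSH/NADPH master mix; start with cumene hydroperoxide; read 340/450 nm fluorescence at 0 and 15 min. Finals were 200 nM GPX4, 1 mM GSH, 0.5 mM CHP, 0.5 mM NADPH, 100 nM GR.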

[8] = target: Luciferin 4-monooxygenase (Photinus pyralis) (UniProt P08659); test: Primary firefly luciferase (FLuc) qHTS assay for identification of artifact compounds. (AID 1845220); further: nearly all actives have a fitted effect of over 60% in size; on activity change, negative = inhibition: series mostly up to about 54 µM
Summary of the method: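 Enzymatic FLuc inhibition assay: compounds pre-exposed to luciferin/ATP (10 uM each) for 15 min, then purified P. pyralis enzyme at 10 nM added. Read-out: luminescence at 5 min.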

[9] = Primary fluorescence-based thiol-reactive (MSTI) qHTS assay for identification of artifact compounds. (AID 1845221); further: nearly all actives have a fitted effect of over 65% in size; further: potency means the concentration at half of the fitted maximal effect;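 on activity change, negative = thiol reactive: series mostly up to about 54 µM; thiol-reactive compounds lower the probe fluorescence signal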
Summary of the method: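 MSTI probe at 4 uM final in 2% DMSO/PBS pH 7.4; compounds, 1 h at room temperature in dark. Fluorescence Ex/Em 525/598 nm, normalised to Acetyl-MSTI and MSTI, fitted to 4-parameter Hill.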

[10] = test system: Nanoluciferase (engineered Oplophorus gracilirostris luciferase); test: Primary Nanoluciferase (NLuc) qHTS assay for identification of artifact compounds. (AID 1845222);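 further: NLuc secreted into diluted conditioned medium of S16 cells; series mostly up to about 54 µM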
Summary of the method: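 S16 cell supernatant NLuc, 1:55; cpds qHTS; 15 min RT dark; Nano-Glo substrate 1:100, 5 min; luminescence; Hill fit of % inhibition.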

[11] = Primary redox qHTS assay for identification of artifact compounds. (AID 1845223)
Summary of the method: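 Redox-cycling detection via DTT (250 uM final) oxidation coupled to Amplex Red (25 uM)/HRP (250 mU/mL) in HBSS. 15 min preincubation plus 30 min after DTT, room temperature. Ex/Em 525/598 nm; 4-parameter Hill fit against DMSO and 10 uM DA3003.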

[12] = target: Cytochrome P450 3A4 (Homo sapiens) (UniProt P08684); test: qHTS for inhibitors of CYP3A4 against the NCATS DSHEA and TCM libraries (AID 1919971);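 further: inhibition lowers luminescence from luciferin made by CYP3A4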
Sequence of Cytochrome P450 3A4 (Homo sapiens) (P08684 whole entry, looked up, canonical isoform): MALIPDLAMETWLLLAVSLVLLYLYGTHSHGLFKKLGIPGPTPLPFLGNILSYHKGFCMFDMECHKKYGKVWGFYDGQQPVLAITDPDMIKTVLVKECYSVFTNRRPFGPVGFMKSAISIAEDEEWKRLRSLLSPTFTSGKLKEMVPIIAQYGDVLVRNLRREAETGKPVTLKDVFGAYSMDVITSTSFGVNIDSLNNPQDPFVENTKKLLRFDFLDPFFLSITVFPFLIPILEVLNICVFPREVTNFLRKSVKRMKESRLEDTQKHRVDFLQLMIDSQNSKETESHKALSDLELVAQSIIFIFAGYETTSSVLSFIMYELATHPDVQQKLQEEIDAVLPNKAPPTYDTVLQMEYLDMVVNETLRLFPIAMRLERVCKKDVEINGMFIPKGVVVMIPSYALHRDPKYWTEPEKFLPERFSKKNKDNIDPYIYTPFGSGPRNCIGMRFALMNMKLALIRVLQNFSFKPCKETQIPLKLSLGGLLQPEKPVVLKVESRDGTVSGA
Summary of the method: (§2)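 Each CYP isoform and its pro-luciferin substrate, at isoform-specific final concentrations, were preincubated 15 min at RT with substances. NADPH regeneration solution (1x) started a 30-45 min reaction, and P450-Glo luminescence was read.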

[13] = target: Cytochrome P450 2D6 (Homo sapiens) (UniProt P10635); test: qHTS for inhibitors of CYP2D6 against the NCATS DSHEA and TCM libraries (AID 1919972)
Sequence of Cytochrome P450 2D6 (Homo sapiens) (P10635 whole entry, looked up): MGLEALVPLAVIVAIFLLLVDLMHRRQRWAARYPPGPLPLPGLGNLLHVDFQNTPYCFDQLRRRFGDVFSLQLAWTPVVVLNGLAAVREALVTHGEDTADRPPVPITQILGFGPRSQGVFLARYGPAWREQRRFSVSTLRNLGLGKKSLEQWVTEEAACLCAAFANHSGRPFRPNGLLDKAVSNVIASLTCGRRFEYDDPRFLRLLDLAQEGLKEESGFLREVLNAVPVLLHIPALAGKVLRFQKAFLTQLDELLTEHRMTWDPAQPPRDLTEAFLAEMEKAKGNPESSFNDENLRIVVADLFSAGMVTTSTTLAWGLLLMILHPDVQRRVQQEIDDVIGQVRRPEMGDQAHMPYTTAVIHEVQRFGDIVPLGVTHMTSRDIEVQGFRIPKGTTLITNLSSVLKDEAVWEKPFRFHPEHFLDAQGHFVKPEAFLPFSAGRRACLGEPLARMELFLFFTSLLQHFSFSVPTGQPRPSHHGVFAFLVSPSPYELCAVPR
Summary of the method: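 CYP2D6 enzyme with pro-luciferin substrate in manufacturer buffer (typically 100 mM KPO4), preincubated 15 min RT with substances (most at 19.5 nM upward); NADPH regeneration system (1x) started 30–45 min RT reaction; P450-Glo luminescence read after 30 min; quinidine as intraplate control.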

[14] = target: Cytochrome P450 2C9 (Homo sapiens) (UniProt P11712); test: qHTS for inhibitors of CYP2C9 against the NCATS DSHEA and TCM libraries (AID 1919973);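 further: luminogenic pro-luciferin CYP2C9 substrate turned into luciferin with NADPH regeneration; series mostly up to about 34 µM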
Sequence of Cytochrome P450 2C9 (Homo sapiens) (P11712 whole entry, looked up): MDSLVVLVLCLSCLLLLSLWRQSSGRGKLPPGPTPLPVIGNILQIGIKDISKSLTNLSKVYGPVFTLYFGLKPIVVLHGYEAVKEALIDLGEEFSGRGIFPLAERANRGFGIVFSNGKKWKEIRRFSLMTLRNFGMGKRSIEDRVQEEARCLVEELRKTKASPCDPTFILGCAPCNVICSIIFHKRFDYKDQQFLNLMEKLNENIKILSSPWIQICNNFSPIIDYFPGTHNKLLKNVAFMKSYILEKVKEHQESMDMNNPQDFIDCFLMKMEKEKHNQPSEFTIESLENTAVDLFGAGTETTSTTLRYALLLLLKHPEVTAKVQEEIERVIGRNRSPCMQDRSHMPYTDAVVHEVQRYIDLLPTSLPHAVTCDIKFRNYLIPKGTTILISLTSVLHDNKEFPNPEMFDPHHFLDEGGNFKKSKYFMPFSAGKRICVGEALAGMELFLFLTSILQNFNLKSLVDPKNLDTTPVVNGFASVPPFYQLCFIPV
Summary of the method: as §2

[15] = target: Cytochrome P450 2C19 (Homo sapiens) (UniProt P33261); test: qHTS for inhibitors of CYP2C19 against the NCATS DSHEA and TCM libraries (AID 1919974);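 further: luminescence from luciferin released by CYP2C19 oxidation of a pro-luciferin substrate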
Sequence of Cytochrome P450 2C19 (Homo sapiens) (P33261 whole entry, looked up): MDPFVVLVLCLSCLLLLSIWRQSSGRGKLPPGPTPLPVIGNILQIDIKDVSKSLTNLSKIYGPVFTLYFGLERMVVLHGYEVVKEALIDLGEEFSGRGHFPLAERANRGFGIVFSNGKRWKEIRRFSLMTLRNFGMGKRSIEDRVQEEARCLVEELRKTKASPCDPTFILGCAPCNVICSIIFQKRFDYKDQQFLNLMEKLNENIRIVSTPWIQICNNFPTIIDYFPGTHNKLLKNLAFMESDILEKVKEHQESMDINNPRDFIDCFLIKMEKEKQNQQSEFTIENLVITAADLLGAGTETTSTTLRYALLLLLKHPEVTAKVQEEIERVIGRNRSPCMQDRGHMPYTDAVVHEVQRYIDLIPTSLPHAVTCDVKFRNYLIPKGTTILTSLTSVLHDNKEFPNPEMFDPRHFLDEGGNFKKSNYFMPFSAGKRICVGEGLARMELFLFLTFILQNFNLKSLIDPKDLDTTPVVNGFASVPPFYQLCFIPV
Summary of the method: as §2

[16] = KB-3-1 P-gp reporter qHTS against the NCATS DSHEA and TCM libraries (AID 1919975)
Summary of the method: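 KB-3-1 parental line, 1536-well qHTS: cells seeded, ~4 h attachment, pintool compound addition, ~72 h at 37C, then CellTiter-Glo, 30 min RT, luminescence. Concentration-response format.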

[17] = target: Cytochrome P450 1A2 (Homo sapiens) (UniProt P05177); test: qHTS for inhibitors of CYPIA2 against the NCATS DSHEA and TCM libraries (AID 1919976); further: series mostly up to about 37 µM
Sequence of Cytochrome P450 1A2 (Homo sapiens) (P05177 whole entry, looked up): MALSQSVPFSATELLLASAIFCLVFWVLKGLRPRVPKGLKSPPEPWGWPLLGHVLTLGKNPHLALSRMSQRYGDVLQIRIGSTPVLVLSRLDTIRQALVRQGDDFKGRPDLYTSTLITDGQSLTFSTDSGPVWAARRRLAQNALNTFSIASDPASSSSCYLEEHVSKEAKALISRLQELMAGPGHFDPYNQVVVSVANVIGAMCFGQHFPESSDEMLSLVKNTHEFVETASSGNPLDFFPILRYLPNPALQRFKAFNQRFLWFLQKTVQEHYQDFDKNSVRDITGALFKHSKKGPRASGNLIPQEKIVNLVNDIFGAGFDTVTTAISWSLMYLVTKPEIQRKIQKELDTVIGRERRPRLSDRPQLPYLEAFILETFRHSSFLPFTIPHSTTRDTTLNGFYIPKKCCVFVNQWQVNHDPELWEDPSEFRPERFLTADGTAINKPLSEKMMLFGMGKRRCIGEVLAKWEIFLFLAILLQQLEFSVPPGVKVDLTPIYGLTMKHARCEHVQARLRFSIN
Summary of the method: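 Reaction started with 1x NADPH regeneration solution and run 30-45 min, room temperature, protected from light, after compounds sat 15 min with CYP1A2 and pro-luciferin substrate. P450-Glo detection gave luminescence; furafylline served as control.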

[18] = qHTS Counterscreen for compound interference against the NCATS DSHEA and TCM libraries (AID 1919978); conditions: firefly luciferase detection reagent interference, luminescence;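 further: compounds preincubated with 1 µM D-luciferin or buffer before detection reagent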
Summary of the method: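 Compounds, titrated from 19.5 nM to 39.8 uM final, were pinned onto 1 uM D-luciferin or plain 100 mM potassium phosphate. After 15 min at room temperature, luciferin detection reagent was added for 30 min before the luminescence read.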

[19] = Dual reporter qHTS for agonist of Pregnane X Receptor (hPXR) against the NCATS DSHEA and TCM libraries: Fluorescence readout (AID 1920058)
Summary of the method: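 Viability readout (CellTiter-Fluor, 405/540 nm, 1 h) from agonist-mode PXR dual reporter in hPXR-Luc HepG2 cells. Substances ~24 h, 37 °C, 5% CO2; rifampicin reference, tetraoctyl ammonium bromide cytotoxic control.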

[20] = target: Nuclear receptor subfamily 1 group I member 2 (Homo sapiens) (UniProt O75469); test: Dual reporter qHTS for agonist of Pregnane X Receptor (hPXR) against the NCATS DSHEA and TCM libraries: Luminescence readout (AID 1920059)
Sequence of Nuclear receptor subfamily 1 group I member 2 (Homo sapiens) (O75469 whole entry, looked up): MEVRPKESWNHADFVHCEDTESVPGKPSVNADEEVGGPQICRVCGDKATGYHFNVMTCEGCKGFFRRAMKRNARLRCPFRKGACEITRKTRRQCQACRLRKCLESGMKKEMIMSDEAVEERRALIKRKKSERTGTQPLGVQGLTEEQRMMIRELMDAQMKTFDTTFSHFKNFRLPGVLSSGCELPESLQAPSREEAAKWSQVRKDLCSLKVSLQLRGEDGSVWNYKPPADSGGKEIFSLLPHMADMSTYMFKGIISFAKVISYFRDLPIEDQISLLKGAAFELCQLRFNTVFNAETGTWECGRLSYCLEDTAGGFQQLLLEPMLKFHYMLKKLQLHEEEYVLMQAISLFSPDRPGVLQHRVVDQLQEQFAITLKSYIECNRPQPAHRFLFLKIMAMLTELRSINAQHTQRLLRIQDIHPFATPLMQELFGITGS
Summary of the method: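 hPXR-Luc HepG2 cells, 2000/well in 5% charcoal-stripped FBS medium, attached 5 h, then exposed 24 h at 37C to compounds. Viability by CellTiter-Fluor, then luciferase luminescence with ONE-Glo.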

Compound: O=C(OCC1=C[C@@H](O)[C@@H]2C=CO[C@@H](O[C@@H]3O[C@H](CO)[C@@H](O)[C@H](O)[C@H]3O)[C@H]12)c1ccc(O)cc1
- outcome [1]: inactive
- outcome [2]: inactive
- outcome [3]: inactive
- outcome [4]: inactive
- outcome [5]: inactive
- Potency [6]: inactive
- Potency [7]: inactive
- Potency [8]: inactive
- Potency [9]: 10.3 µM (active)
- Potency [10]: inactive
- Potency [11]: inactive
- Potency [12]: inactive
- outcome [13]: inactive
- Potency [14]: inactive
- Potency [15]: inactive
- outcome [16]: inactive
- Potency [17]: inactive
- max response [18]: -1.45%
- outcome [19]: inactive
- Potency [20]: inactive

Compound: CC1CCCCCCCc2cc(O)cc(O)c2C(=O)O1 (stereo not given)
- Potency [6]: inactive
- Potency [7]: inactive
- Potency [8]: inactive
- Potency [9]: 26.7 µM (active)
- Potency [10]: inactive

Compound: O=C(OC[C@H]1O[C@@H](Oc2ccccc2COC(=O)C2(O)C=CCCC2O)[C@H](O)[C@@H](O)[C@@H]1O)c1ccccc1 (stereo not given in full)
- Potency [6]: inactive
- Potency [7]: inactive
- Potency [8]: inactive
- Potency [9]: 5.19 µM (active)
- Potency [10]: inactive

Compound: C=CC(C)(O)CC/C=C(\C)C(=O)O[C@@H]1[C@@H](O)[C@H](OC(C)(C=C)CC/C=C(\C)C(=O)O)O[C@H](CO)[C@H]1OC(=O)/C(C)=C/CCC(C)(O)C=C (stereo not given in full)
- Potency [6]: inactive
- Potency [7]: inactive
- Potency [8]: inactive
- Potency [9]: inactive
- Potency [10]: inactive

Compound: CSCC1OC(n2cnc3c(N)ncnc32)C(O)C1O (stereo not given)
- Potency [6]: inactive
- Potency [7]: inactive
- Potency [8]: inactive
- Potency [9]: inactive
- Potency [10]: inactive

Compound: CC1(C)C=Cc2c(ccc3c2[N+]([O-])=C2C3(O)CC34NC(=O)C5(CCCN5C3=O)CC4C2(C)C)O1 (stereo not given)
- Potency [6]: inactive
- Potency [7]: inactive
- Potency [8]: inactive
- Potency [9]: 4.12 µM (active)
- Potency [10]: inactive

Compound: CCC(C)/C=C(C)/C=C/C(=O)C1CCC(O)C(C)(O)C1=O (stereo not given)
- Potency [6]: inactive
- Potency [7]: inactive
- Potency [8]: inactive
- Potency [9]: 23.8 µM (active)
- Potency [10]: inactive

Compound: CC(O)C1CCC2C3CCC4CC(OC5OC(C(=O)O)C(O)C(O)C5O)CCC4(C)C3CCC12C (stereo not given)
- Potency [6]: inactive
- Potency [7]: inactive
- Potency [8]: inactive
- Potency [9]: inactive
- Potency [10]: inactive

Compound: COC(=O)[C@]1(C)CCC[C@@]2(C)[C@@H]3CC[C@@H]4C[C@@]3(CC[C@@H]21)C[C@H]4C(=O)O
- Potency [6]: inactive
- Potency [7]: inactive
- Potency [8]: inactive
- Potency [9]: inactive
- Potency [10]: inactive

Compound: C=CC(C)(CCC=C(C)C)O[C@@H]1O[C@H](CO)[C@@H](O)[C@H](O)[C@H]1O (stereo not given in full)
- Potency [6]: inactive
- Potency [7]: inactive
- Potency [8]: inactive
- Potency [9]: inactive
- Potency [10]: inactive

Compound: CC1(C)CC[C@]2(C(=O)O[C@@H]3O[C@H](CO[C@@H]4O[C@H](CO)[C@@H](O)[C@H](O)[C@H]4O)[C@@H](O)[C@H](O[C@@H]4O[C@H](CO)[C@@H](O)[C@H](O)[C@H]4O)[C@H]3O)[C@H](O)C[C@]3(C)C(=CCC4[C@@]5(C)CC[C@H](O[C@@H]6OC[C@@H](O)[C@H](O)[C@H]6O)[C@@](C)(C(=O)O)C5CC[C@]43C)[C@@H]2C1 (stereo not given in full)
- Potency [6]: inactive
- Potency [7]: inactive
- outcome [8]: inactive [at 11.6 µM]
- activity change, negative = thiol reactive [9]: 59.1% [at 11.5 µM]
- activity, negative = inhibition [10]: -3.16% [at 11.6 µM]

Compound: C[C@@H]1CCC2C(C)(C)[C@H](O)[C@H](O)C[C@]2(C)[C@@]12Cc1c(O)cc3c(c1O2)CN(CCCC(=O)O)C3=O (stereo not given in full)
- Potency [6]: inactive
- Potency [7]: inactive
- Potency [8]: inactive
- Potency [9]: inactive
- Potency [10]: inactive

Compound: CCC(C)/C=C(C)/C=C/C1=CC2=C(Cl)C(=O)C(C)(OC(C)=O)C(=O)C2=CN1C(CC(=O)O)C(=O)O (stereo not given)
- Potency [6]: inactive
- Potency [7]: inactive
- Potency [8]: inactive
- Potency [9]: 0.733 µM (active)
- Potency [10]: inactive

Compound: C[C@@H]1O[C@@H](O[C@H]2[C@H](O[C@H]3[C@H](O[C@H]4CC[C@@]5(C)C(CC[C@]6(C)C5CC=C5[C@@H]7CC(C)(C)C[C@@H](O)[C@]7(C)CC[C@]56C)C4(C)C)O[C@H](C(=O)O)[C@@H](O)[C@@H]3O)O[C@H](C(=O)O)[C@H](O)[C@@H]2O)[C@H](O)[C@H](O)[C@H]1O (stereo not given in full)
- Potency [6]: inactive
- Potency [7]: inactive
- outcome [8]: inactive [at 11.6 µM]
- activity change, negative = thiol reactive [9]: 56.2% [at 11.5 µM]
- activity, negative = inhibition [10]: 0.805% [at 11.6 µM]

Compound: CC(=O)O[C@@H](C[C@@H]1C=C(C)C(=O)O1)[C@H](C)[C@H]1CCC2[C@@]3(C)CC[C@H](O[C@@H]4O[C@H](CO)[C@@H](O)[C@H](O)[C@H]4O[C@@H]4O[C@@H](C)[C@H](O)[C@@H](O)[C@H]4O)C(C)(C)C3CC[C@@]2(C)[C@@]12COC(=O)C2 (stereo not given in full)
- Potency [6]: inactive
- Potency [7]: inactive
- activity change, negative = inhibition [8]: -7.53% [at 11.6 µM]
- activity change, negative = thiol reactive [9]: 32.4% [at 11.5 µM]
- activity, negative = inhibition [10]: -4.12% [at 11.6 µM]

Compound: O=c1[nH]ccc2nc(-c3ccc(CN4CCC(c5nc(-c6ccccn6)n[nH]5)CC4)cc3)c(-c3ccccc3)cc12
- Potency [6]: inactive
- Potency [7]: inactive
- Potency [8]: inactive
- Potency [9]: inactive
- Potency [10]: inactive

Compound: CC(C)CC(c1c(O)c(C=O)c(O)c(C=O)c1O)C1CCC(C)(O)C2CC(C(C)(C)O)CCC12C (stereo not given)
- Potency [6]: inactive
- Potency [7]: inactive
- Potency [8]: inactive
- Potency [9]: 4.12 µM (active)
- Potency [10]: inactive
